The structures appear in SMILES notation. Records with an inconclusive call do not appear. A number with no mark means an inactive call. Activity calls are given as the source filed them. Calls come from the whole dose curve; as a rule, active = well fitted curve in the direction sought with a large enough effect; inconclusive = small, poorly fitted or top-dose-only effect, or another doubt; inactive = no such curve, though single readings can be large; an effect the other way counts as inactive or inconclusive.

Assay [1] deals with Rap guanine nucleotide exchange factor 3 (Homo sapiens) (UniProt O95398). Description: Confirmatory qHTS for antagonist of cAMP-regulated guanine nucleotide exchange factor 3 (EPAC1) (AID 1645880). Note: nearly all actives have a fitted effect of over 55% in size. Note: potency is the fitted concentration of half-maximal effect. The method, boiled down: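 Nucleotide exchange uses 100 nM EPAC1, 250 nM RAP1B-BODIPY-GDP and 50 uM GDP, with compounds in a concentration-titration series. After 5 min at room temperature, fluorescence (480 nm ex/540 nm em) is read every 5 min for 30 min. Data are normalized to control ATA and DMSO.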
Chain of Rap guanine nucleotide exchange factor 3 (Homo sapiens) (O95398 whole entry, looked up): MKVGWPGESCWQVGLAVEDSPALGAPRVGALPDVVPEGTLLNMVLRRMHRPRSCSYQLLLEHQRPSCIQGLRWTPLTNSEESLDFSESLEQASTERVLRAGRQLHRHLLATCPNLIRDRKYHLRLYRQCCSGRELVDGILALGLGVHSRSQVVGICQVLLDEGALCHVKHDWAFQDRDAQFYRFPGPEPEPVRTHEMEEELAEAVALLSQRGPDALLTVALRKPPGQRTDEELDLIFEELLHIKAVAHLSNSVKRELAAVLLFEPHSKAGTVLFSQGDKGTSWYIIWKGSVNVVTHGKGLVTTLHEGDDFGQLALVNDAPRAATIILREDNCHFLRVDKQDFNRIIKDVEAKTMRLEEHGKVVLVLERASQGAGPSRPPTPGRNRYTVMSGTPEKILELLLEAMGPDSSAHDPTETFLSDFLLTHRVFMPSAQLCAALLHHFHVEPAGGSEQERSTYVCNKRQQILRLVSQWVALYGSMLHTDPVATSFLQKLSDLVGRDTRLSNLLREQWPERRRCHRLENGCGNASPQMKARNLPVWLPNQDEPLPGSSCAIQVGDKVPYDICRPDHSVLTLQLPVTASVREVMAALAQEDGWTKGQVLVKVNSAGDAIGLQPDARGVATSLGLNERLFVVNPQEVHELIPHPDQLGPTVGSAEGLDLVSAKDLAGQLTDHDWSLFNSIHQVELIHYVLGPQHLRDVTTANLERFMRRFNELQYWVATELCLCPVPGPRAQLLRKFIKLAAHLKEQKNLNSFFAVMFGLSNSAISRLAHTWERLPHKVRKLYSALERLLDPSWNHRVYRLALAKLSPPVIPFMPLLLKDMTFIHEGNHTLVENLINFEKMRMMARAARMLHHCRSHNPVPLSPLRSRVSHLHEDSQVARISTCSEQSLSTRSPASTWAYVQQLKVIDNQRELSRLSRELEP

Assay [2] has the same target. Description: Confirmatory qHTS for agonist of cAMP-regulated guanine nucleotide exchange factor 3 (EPAC1) (AID 1645881).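 Note: EPAC1 catalysed release of BODIPY-GDP from Rap1B seen as fluorescence loss; 100% = effect of cAMP agonist control; nearly all actives have a fitted effect of over 75% in size.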
In assay [3] the target is Rap guanine nucleotide exchange factor 4 (Homo sapiens) (UniProt Q8WZA2). Description: Confirmatory qHTS for agonist of cAMP-regulated guanine nucleotide exchange factor 4 (EPAC2) (AID 1645884).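 Note: nucleotide exchange releases bodipy-GDP from Rap1 and this lowers its fluorescence; % is set by controls: 0 for no effect and ±100 for the full control effect; nearly all actives have a fitted effect of over 65% in size.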
Chain of Rap guanine nucleotide exchange factor 4 (Homo sapiens) (Q8WZA2 whole entry, looked up): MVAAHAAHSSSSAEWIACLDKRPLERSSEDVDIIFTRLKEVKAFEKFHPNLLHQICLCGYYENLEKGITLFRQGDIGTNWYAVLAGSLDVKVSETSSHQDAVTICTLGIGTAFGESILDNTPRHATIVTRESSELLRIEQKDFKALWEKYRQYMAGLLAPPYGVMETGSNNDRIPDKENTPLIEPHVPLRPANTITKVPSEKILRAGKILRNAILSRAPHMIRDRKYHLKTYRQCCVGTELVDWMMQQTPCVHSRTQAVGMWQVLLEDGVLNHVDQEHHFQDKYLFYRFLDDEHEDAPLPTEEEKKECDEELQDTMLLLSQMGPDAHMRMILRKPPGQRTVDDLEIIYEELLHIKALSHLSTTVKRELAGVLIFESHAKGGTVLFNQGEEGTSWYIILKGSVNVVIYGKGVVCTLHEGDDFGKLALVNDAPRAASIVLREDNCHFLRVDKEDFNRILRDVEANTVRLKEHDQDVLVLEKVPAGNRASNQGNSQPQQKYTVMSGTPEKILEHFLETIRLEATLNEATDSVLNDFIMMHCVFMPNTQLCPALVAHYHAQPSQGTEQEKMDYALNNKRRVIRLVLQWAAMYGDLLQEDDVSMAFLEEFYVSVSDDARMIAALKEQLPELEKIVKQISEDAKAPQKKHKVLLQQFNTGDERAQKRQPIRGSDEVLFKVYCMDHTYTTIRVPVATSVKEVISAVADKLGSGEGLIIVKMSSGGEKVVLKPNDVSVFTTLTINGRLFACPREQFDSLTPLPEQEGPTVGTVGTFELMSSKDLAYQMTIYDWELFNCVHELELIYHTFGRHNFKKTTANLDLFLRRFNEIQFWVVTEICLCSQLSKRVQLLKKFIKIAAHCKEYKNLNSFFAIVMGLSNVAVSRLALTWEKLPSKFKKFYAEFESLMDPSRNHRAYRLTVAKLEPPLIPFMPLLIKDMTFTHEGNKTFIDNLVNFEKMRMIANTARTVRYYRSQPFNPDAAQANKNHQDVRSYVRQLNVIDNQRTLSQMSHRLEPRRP
Assay [4] has the same target. Description: Confirmatory qHTS for antagonist of cAMP-regulated guanine nucleotide exchange factor 4 (EPAC2) (AID 1645885). For activity change, negative = inhibition: % is set by controls: 0 for no effect and ±100 for the full control effect. Note: nearly all actives have a fitted effect of over 25% in size. Note: potency is the fitted concentration of half-maximal effect.
Assay [5] addresses Rap guanine nucleotide exchange factor 3 (Homo sapiens) (UniProt O95398). As to the kind of experiment: Counterscreen qHTS for antagonist of cAMP-regulated guanine nucleotide exchange factor 3 (EPAC1) (AID 1645888).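 Note: fluorescence loss as bound BODIPY-GDP is released from Rap1B; % of control where 0% means no effect.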 The method, boiled down:
(§1)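 Rap1B–BODIPY-GDP (250 nM) with 50 uM GDP; compounds pin-transferred to 9.74 nM–152 uM final (activator) or from 7.32 nM upwards (inhibitor). Fluorescence Ex/Em 480/540 nm read at 5 and 30 min, then after adding cAMP or buffer, at room temperature.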

The target is the same in assay [6]. As to the kind of experiment: Counterscreen qHTS for agonist of cAMP-regulated guanine nucleotide exchange factor 3 (EPAC1) (AID 1645889). Note: % of control where 0% means no effect; nearly all actives have a fitted effect of over 40% in size. Summed up: as §1

Consider `COC(=O)c1ccc2nc(-c3ccc(C)cc3)c(Cc3ccc(C)cc3)n2c1`, for which the Potency entry in assay [1], in assay [2], in assay [3] and in assay [5] was “inactive” throughout. Moreover, the Potency in assay [4] was 37.9 µM (active).
In the case of `Cc1cccc(Cn2cc(SCC(=O)Nc3nccs3)c3ccccc32)c1`, the Potency entry in assay [1], in assay [2], in assay [3], in assay [4] and in assay [5] was “inactive” in each case.
`CC(C)c1ccc(NS(=O)(=O)c2cn(C)c(=O)n(C)c2=O)cc1`: the Potency entry in assay [1], in assay [2], in assay [3] and in assay [5] was “inactive” in each case. The Potency in assay [4] is 6.01 µM (active).
Take `COC(=O)c1ccc(/C=C2\CCn3c2nc2cc(C(=O)O)ccc2c3=O)cc1`: the Potency result in assay [1], in assay [2], in assay [3], in assay [4] and in assay [5] was “inactive” in each case.
Regarding `COc1ccc(Br)cc1CN(C)C(=O)c1ccccc1OCc1c(C)noc1C`, the Potency entry in assay [1], in assay [2], in assay [3], in assay [4] and in assay [5] was “inactive” throughout.
Take `Cc1c(NC(=O)/C=C/c2cn(-c3ccccc3)nc2-c2ccccc2)c(=O)n(-c2ccccc2)n1C`: the Potency result in assay [1], in assay [2] and in assay [4] was “inactive” each time. Moreover, the activation in assay [3] is 0% [at 17.1 µM, percent relative to cAMP agonist control]. In assay [5], the activity change, negative = inhibition was -4.59% [at 30.8 µM].
Regarding `COc1cc(OC)c(NC(=O)N2CCC(CN3CCOCC3)CC2)cc1Cl`, the Potency result in assay [1], in assay [2], in assay [3], in assay [4] and in assay [5] was “inactive” in each case.
Consider `COc1cc(NC(=S)NCCC(c2ccccc2)c2ccccc2)cc(OC)c1`, for which the Potency result in assay [1], in assay [2] and in assay [4] was “inactive” each time. Also, in assay [3], the activation is 6.66% [at 17.1 µM, percent relative to cAMP agonist control]. Moreover, in assay [5], the activity change, negative = inhibition was 11% [at 30.8 µM].
Take `COc1ccc(C2=NN(c3nc4ccccc4s3)C(=O)C2)cc1`: in assay [1], the Potency was 75.7 µM (active). Further, the Potency entry in assay [2], in assay [3], in assay [4] and in assay [5] was “inactive” each time.
With `COC1C(CO)OC(n2c3c(Cl)cccc3c3c4c(c5c6cccc(Cl)c6[nH]c5c32)C(=O)NC4=O)C(O)C1O` (centres undefined), the Potency result in assay [1], in assay [2], in assay [3], in assay [4] and in assay [5] was “inactive” in each case.
On to `Cc1nn(-c2ccccc2)c(N2CCCC2)c1/C=C1\N=C(c2ccc(OC(C)C)cc2)OC1=O`, for which the Potency entry in assay [1], in assay [2], in assay [3], in assay [4] and in assay [5] was “inactive” in each case.
For the molecule `COc1ccc(N2CCN(C(=O)COC(=O)c3ccc(C)o3)CC2)cc1`, the Potency result in assay [1], in assay [2] and in assay [4] was “inactive” throughout. Further, in assay [3], the activation is 5.39% [at 17.1 µM, percent relative to cAMP agonist control]. For the same molecule, the activity change, negative = inhibition in assay [5] was -20% [at 30.8 µM].
Regarding `Cc1ccc(C(=O)OCC(=O)Nc2sccc2C(N)=O)cc1NC(=O)c1ccco1`, the Potency in assay [1] is 26.9 µM (active). Besides, the Potency result in assay [2], in assay [3], in assay [4] and in assay [5] was “inactive” each time.
Take `C#CCOc1ccc(/C=C2/C(=O)N(c3cccc(C(=O)O)c3)N=C2C)cc1OC`: the Potency result in assay [1], in assay [2] and in assay [4] was “inactive” each time. The activation in assay [3] was 5.95% [at 17.1 µM, percent relative to cAMP agonist control]; in assay [6], 10.5% [at 30.8 µM]. Further, the activity change, negative = inhibition in assay [5] is 6.78% [at 30.8 µM].
`Cc1ccc(OCC(=O)Nc2ccccc2N2CCCC2)c(C)c1`: the Potency result in assay [1], in assay [2], in assay [3], in assay [4], in assay [5] and in assay [6] was “inactive” in each case.
`Cc1ccc(S(=O)(=O)N2[C@@H](c3ccc(Cl)c(Cl)c3)C(C(=O)O)=C[C@H]2CC2CCCC2)cc1`: the Potency in assay [1] is 44.7 µM (active). Besides, the Potency entry in assay [2] and in assay [4] was “inactive” throughout. Besides, the activation in assay [3] was 11.3% [at 17.1 µM, percent relative to cAMP agonist control]; in assay [6], 18.3% [at 30.8 µM]. Besides, the activity change, negative = inhibition in assay [5] was -8.49% [at 30.8 µM].
`CCN(CC)c1nc(SCC(=O)O)nc(N(CC)CC)n1`: the Potency entry in assay [1], in assay [2], in assay [3], in assay [5] and in assay [6] was “inactive” in each case. The Potency in assay [4] was 12 µM (active).
On to `COCCn1c(=N)c(C(=O)NC2CCCC2)cc2c(=O)n3cc(C)ccc3nc21`, for which the Potency result in assay [1], in assay [2], in assay [3], in assay [4] and in assay [5] was “inactive” in each case.
Regarding `CC(Sc1ccccc1)C(=O)NNC(=O)c1csc(N2CCOCC2)n1` (centres undefined), the Potency result in assay [1], in assay [2] and in assay [4] was “inactive” throughout. The activation in assay [3] was 4.98% [at 17.1 µM, percent relative to cAMP agonist control]; in assay [6] it was 28.3% [at 30.8 µM]. In assay [5], the activity change, negative = inhibition was 1.84% [at 30.8 µM].
Take `Cc1onc(-c2c(F)cccc2Cl)c1C(=O)OCC(=O)N(C)c1ccccc1`: the Potency entry in assay [1], in assay [2] and in assay [4] was “inactive” each time. The activation was 4.47% [at 17.1 µM, percent relative to cAMP agonist control] in assay [3] and 12.2% [at 30.8 µM] in assay [6]. In addition, the activity change, negative = inhibition in assay [5] was -6.38% [at 30.8 µM].
Regarding `COc1ccccc1/C=C1\SC(=S)N(NS(=O)(=O)c2ccc(C)cc2)C1=O`, the Potency in assay [1] was 12.6 µM (active). Further, the Potency entry in assay [2] and in assay [4] was “inactive” throughout. For the same molecule, the activation was 1.14% [at 17.1 µM, percent relative to cAMP agonist control] in assay [3] and -16.6% [at 30.8 µM] in assay [6]. In assay [5], the activity change, negative = inhibition was 2.6% [at 30.8 µM].
On to `CC(=O)C1=C(O)C(=O)N(c2cccc(Br)c2)C1c1ccc(Br)cc1` (centres undefined), for which, in assay [1], the Potency is 37.9 µM (active). The Potency result in assay [2], in assay [3], in assay [4], in assay [5] and in assay [6] was “inactive” in each case.
In the case of `COc1ccc(N2CCN(C(=O)c3noc4c3CCCCC4)CC2)cc1`, the Potency entry in assay [1], in assay [2], in assay [3], in assay [4], in assay [5] and in assay [6] was “inactive” throughout.
